High-throughput results as filed in PubChem.
An excerpt weighted towards active compounds, which were near 3.6% of everything screened.
HTT prom inh: HTT promoter inhibition; 0.93% of 48,000 active; AID 1508623; Potency, µM (series often up to 57.5 µM), usual class: inhibitors; HEK293 HTT promoter firefly luciferase reporter, 24 h; further: nearly all actives have a fitted effect of over 50% in size
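Luminescence was read after Dual-Glo reagent and a 10 min room-temperature incubation. Values were normalized to vehicle (0% activity) and zero RLU (-100% activity). Reporter HEK293 cells had been exposed to compounds (up to 57.5 uM final) for 24 h.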
PMP22 txn: modulates PMP22 transcription in S16 Schwann cells; S16 Pmp22-F2sN Schwann cells, FLuc/NLuc coincidence luminescence, 24 h; 2% of 43,000 active; Potency, µM (top dose mostly 57.5 µM), actives largely listed as inhibitors; AID 1508649; active means clear falling dose curves in both reporters; inconclusive means both reporters move, but less clearly or upward; inactive means either reporter flat; the % is the NLuc reporter signal
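Schwann cells carrying the coincidence reporter were exposed to library compounds for 24 h at 37C, then lysed and read for FLuc and, after quenching, NLuc luminescence on a CCD imager.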
pS6 MEF inh: inhibitors of mTORC1 signaling in Tsc2-/- p53-/- MEF cells | Tsc2-/- p53-/- MEF, phospho-rpS6 immunofluorescence/PI, 24 h | Potency, µM (highest dose often 38.3 µM), usual class: inhibitors | 0.78% of 44,000 active | AID 493208; further: nearly all actives have a fitted effect of over 50% in size
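Immunofluorescence of rpS6 phosphorylation in Tsc2-/-, p53-/- MEFs after 24 h compound exposure, normalized to propidium iodide signal. Activity is expressed as % positive cells, thresholded with 7.5 nM rapamycin.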
HTT-AS act: activates huntingtin-antisense promoter activity. HEK293 HTT-AS promoter firefly luciferase reporter, 24 h; response scale: percent change from vehicle, -100% = no light. Potency, µM (top dose mostly 57.5 µM), actives largely listed as activators. 0.24% of 48,000 active; further: nearly all actives have a fitted effect of over 55% in size
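HEK293 cells carrying firefly luciferase reporters were seeded at 2,500 per well in Opti-MEM and cultured for 24 h. They were then treated with compounds at up to 57.5 uM final for 24 h at 37 degrees C before Dual-Glo luminescence readout.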
S16 F2sN tox: cytotoxicity in S16 Pmp22-F2sN Schwann cells. S16 Pmp22-F2sN Schwann cells (luciferase reporters placed in the Pmp22 gene) viability, CellTiter-Glo, 24 h. Potency, µM (top dose mostly 57.5 µM), most hits filed as cytotoxic. 0.48% of 43,000 active. AID 1508642; further: nearly all actives have a fitted effect of over 65% in size
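CellTiter-Glo counter-screen, qHTS, 1536-well. Cells: S16(c9) Pmp22-F2sN, 500-1,000/well in DMEM + 10% FBS. Cpd 23 nL pin transfer, 24 h, 37C/5% CO2. Read: luminescence, CCD imager.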
SKOV3 invasion: inhibitors of ovarian cancer cell adhesion and invasion in omental model. Potency, µM (highest dose often 45.8 µM), hits mostly inhibitors. AID 1963576. 0.1% of 46,000 active. SKOV3ip1-GFP adhesion/invasion on 3D omental model, fluorescence; further: nearly all actives have a fitted effect of over 65% in size
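Adhesion/invasion was scored as fixed GFP-labeled SKOV3ip1 cell counts (488/509 nm), normalized to DMSO and tomatine controls. Cancer cells in serum-free medium, with four compound doses (0.36-46 umol/L), sat 2 hr at RT then 16 hr at 37 C on a 48 hr fibroblast/mesothelial/ECM culture.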
A number is an active result; - = inactive; ? = inconclusive; . = no result given; [ ] = another dose, or the depositor's remark. Unless noted, the call rests on the fitted dose curve; in most records, active means well fitted curve in the direction sought with a large enough effect; inconclusive means small, poorly fitted or top-dose-only effect, or another doubt; inactive means no such curve, though single readings can be large; an effect the other way counts as inactive or inconclusive.

SMILES	HTT prom inh	PMP22 txn	pS6 MEF inh	HTT-AS act	S16 F2sN tox	SKOV3 invasion
CCCc1cc(N2CCN(c3ccc(OC)cc3)CC2)n2cnnc2n1	?	?	-	-	?	-
Cc1ccc(-c2c3c(=O)n(C)c(=O)n(C)c3c3c(-c4cccc(C)c4)nc4ccccc4n23)cc1	-[11.5 µM]	-	-	-[11.5 µM]	-	-
COc1ccc(N2CCN(C(=O)CCc3c(C)nc4cc(-c5ccc(Cl)cc5)nn4c3C)CC2)cc1	0.32µM	-	-	-	-	-
O=c1[nH]c(=O)n([C@H]2C[C@@H](O)[C@@H](CO)O2)cc1C(F)(F)F	-	.	.	-	.	-
Cc1ccc(NC(=O)CSc2nc(-c3ccco3)cc(C(F)(F)F)n2)cc1C	?	?	?	-	-	-
Cc1nc2cc(-c3ccccc3)nn2c(C)c1CCC(=O)NCCc1ccccc1	7.1µM	-	-	-	?	-
COc1c(C)c2c(c(O)c1CC=C(C)CCC(=O)O)C(=O)OC2	-	.	.	-	.	-
COc1ccc(CNC(=O)CCCn2c(=O)c3cccn3c3cccnc32)cc1	-	?	-	-	-	-
COc1ccc(OCC(O)Cn2c(NCCO)nc3c2c(=O)n(C)c(=O)n3C)cc1 (centres undefined)	14µM	?	-	-	-	-
CCCOc1ccc(C(=O)Nc2cccc(NC(=O)c3ccc(Cl)cc3Cl)c2)cc1	-	?	-	-[11.5 µM]	14µM	?
CCN1CCN(c2cc(C)c3cc(NC(=O)c4ccc(OC)c(OC)c4)ccc3n2)CC1	-	?	?	-	20µM	-
COc1cc(C=C2CCC/C(=C\c3ccc(O)c(OC)c3)C2=O)ccc1O	?	.	.	-	.	.
Cc1c(C(=O)Nc2ccccc2Cl)oc2ccc(S(=O)(=O)N3CCCCCC3)cc12	-	-	-	-	-	-
CN1CCC[C@H]1CCO[C@](C)(c1ccccc1)c1ccc(Cl)cc1	-	.	.	-	.	-
CCCCOc1cccc(C(=O)N(Cc2ccc(C)o2)c2ccccn2)c1	28µM	?	-	-	-	-
C[C@@]12O[C@@H](C[C@]1(O)CO)n1c3ccccc3c3c4c(c5c6ccccc6n2c5c31)CNC4=O	?	.	.	-	.	?
Cc1ccc(/C=C/c2nc3ccccc3[nH]2)cc1	-	?	-	-	15.8µM	?
Nc1ncnc2ccccc12	-	.	.	-	.	-
COC(=O)c1cc(NC(=O)CCc2c(C)nc3cc(-c4ccccc4)nn3c2C)cc(C(=O)OC)c1	-	-	-	-	-	-
CCS(=O)(=O)c1ncc(Cl)c(C(=O)N2CCN(c3ccc(OC)cc3)CC2)n1	?	6.6µM	3.3µM	-	7.9µM	?
O=C(NC1CCN(Cc2ccccc2)CC1)c1ccc(Cn2c(=O)c3ccccc3n(Cc3ccc(F)cc3)c2=O)cc1	-	?	3.3µM	-	?	-
CCOc1cc2ncc(C#N)c(Nc3ccc(F)c(Cl)c3)c2cc1NC(=O)C=CCN(C)C	-	.	.	-	.	-
Cn1c(C(=O)NCCc2ccccc2)cc2c(=O)n3ccccc3nc21	-	-	-	?	-	-
CNc1nccc(-c2cccnc2Oc2cc(C(=O)Nc3cccc(C(F)(F)F)c3)ccc2C)n1	-	.	.	-	.	-
Cc1ccccc1OCC(O)Cn1c(=N)n(CCN2CCCCC2)c2ccccc21 (centres undefined)	?	?	10.4µM	-	?	?
SMILES	HTT prom inh	PMP22 txn	pS6 MEF inh	HTT-AS act	S16 F2sN tox	SKOV3 invasion
COc1ccc(Nc2cc(-c3cnc(N)nc3)nc(N3CCOCC3)n2)cn1	?	.	.	-	.	-
CCc1ccc(-n2c(=O)c3c4c(sc3n(CC(=O)c3ccc(F)cc3)c2=O)CCC4)cc1	-	?	5.21µM	-	-	-
COc1cc(OC)cc(-c2cc3nc(C)c(CCC(=O)Nc4ccc(F)c(Cl)c4)c(C)n3n2)c1	1.6µM	-	-	-	-	-
Cc1ccc(C(=O)Nc2ccc3c(c2)N(C)C(=O)c2ccccc2S3)cc1F	12.6µM	?	-	-	?	-
COc1ccc(NC(=O)CSc2nc(-c3ccco3)cc(C(F)(F)F)n2)cc1OC	2.2µM	?	-	-	?	-
Cc1ccccc1C(C(=O)NC1CCCCC1)N(C(=O)Cn1ccnc1C)c1cccc(F)c1 (centres undefined)	-	.	.	?	.	-
Cc1cccc2c1-c1sc(C(=O)NCCc3ccc(Cl)cc3)cc1CO2	?	?	?	-	32µM	-
CCC[C@@H](NC(=O)[C@@H]1[C@H]2CCC[C@@H]2CN1C(=O)[C@@H](NC(=O)[C@@H](NC(=O)c1cnccn1)C1CCCCC1)C(C)(C)C)C(=O)C(=O)NC1CC1	?	.	.	-	.	-
CN1CCN(C2(CNC(=O)c3ccc(C(C)(C)C)cc3)CCCCC2)CC1	-	?	16.5µM	-	?	-
COCCN1Cc2cccc(C(=O)Nc3ccc(C)c(F)c3)c2C1=O	-	-	-	-	-	-
C[C@]12CC[C@@H]3c4ccc(O)cc4C[C@@H](CCCCCCCCCS(=O)CCCC(F)(F)C(F)(F)F)[C@H]3[C@H]1CC[C@H]2O (some centres undefined)	-	.	.	-	.	-
Cc1ccccc1CN1C(=O)C(O)(CC(=O)c2ccccc2)c2cc(Cl)ccc21 (centres undefined)	?	?	12µM	-	?	?
Cc1ccc(-c2noc(CCCC(=O)NCc3ccco3)n2)cc1	3.5µM	-	?	-	-	-
CCOc1ccccc1NC(=O)c1c(NCc2sccc2C)sc2c1CCC(C)C2 (centres undefined)	-	?	15µM	-	-	-
Cc1ccc(CNC(=O)CSc2nc3ccsc3c(=O)n2-c2ccc(Br)cc2)cc1	-	?	-	-	-	-
CC(C)NC(=O)Nc1ccc2c(c1)N(C)C(=O)c1ccccc1S2	-	-	?	-	-	-
COc1ccc(CN2CCc3c(c(=O)n4ncc(C(=O)N5CCN(c6ccc(F)cc6)CC5)c4n3C)C2)cc1	13µM	?	-	-	-	-
Cc1ccccc1OCCn1c(=N)n(C(C)C)c2ccccc21	?	?	18.5µM	-	?	?
CCCOc1ccc(C(=O)Nc2ccc(NC(=O)c3ccccc3)c(C)c2)cc1	-	?	13µM	-	-	-
Cn1c(-c2ccc(S(=O)(=O)N3CCCC3)cc2)csc1=Nc1ccc(Cl)c(Cl)c1	5µM	?	-	-	?	-
CCCCc1nn2c(=O)cc(COC(=O)c3cccc(NC(=O)CCc4ccccc4)c3)nc2s1	-	?	-	0.251µM	-	-
COc1cc(OC)cc(-c2ccc3ncc4ccc(=O)n(-c5ccc(N6CCNCC6)c(C(F)(F)F)c5)c4c3c2)c1	?	.	.	-	.	-
CCOC(=O)C1CCN(C(=O)Cn2nc(CC)n3c(cc4sccc43)c2=O)CC1	2.8µM	-	-	-	-	-
